Among the test systems are HCT-15 colon; HT29 colon; SNB-75 CNS; SNB-19 CNS; U251 CNS; PC-3 prostate; SK-MEL-5 melanoma; UACC-62 melanoma; LOX IMVI melanoma; SK-MEL-28 melanoma.
Holding throughout (assay): NCI-60 one-dose screen, 48 h (100 = growth as untreated, 0 = no growth, -100 = all killed)
Conditions in all cases: 10 µM unless noted

Compounds without any hit were thinned out: in the full panel of roughly 83,000, 20% have a hit.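 Single-concentration screen, 48 h exposure, 96-well plates. Endpoint: percent growth. Below 10 = active.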 A number with no mark means an inactive call. The source made the active and inactive calls.

Consider `COc1ccc(NC(=O)Cn2c(/C=C/c3cccc(Br)c3)nc3ccccc3c2=O)cc1`, for which the growth is 70.9% in the experiment with HCT-15 colon; 51.9% in the experiment with HT29 colon; -29.7% (active) with SNB-75 CNS; 49.3% with SNB-19 CNS; -1.66% (active) in the experiment with U251 CNS; 79.3% in the experiment on PC-3 prostate. The growth was 78.5% with SK-MEL-5 melanoma, 68.4% in the experiment on UACC-62 melanoma, 28.8% in the experiment with LOX IMVI melanoma and 70.2% in the experiment on SK-MEL-28 melanoma.
On to `Clc1ccccc1Nc1nnc(-c2c[nH]c3ccccc23)o1`, for which the growth with HCT-15 colon was 26.1%; in the experiment with HT29 colon, 2.07% (active); in the experiment on SNB-75 CNS, 42%; with SNB-19 CNS, 41%; with U251 CNS, 7.39% (active); in the experiment on PC-3 prostate, 32.7%. In addition, the growth was 9.29% (active) in the experiment with SK-MEL-5 melanoma, 15.2% in the experiment on UACC-62 melanoma, 15.5% with LOX IMVI melanoma and 59.4% with SK-MEL-28 melanoma.
Consider `COc1ccc2[nH]c(=O)c(CSc3ccccc3Nc3nccc(-c4ccc(Cl)cc4)n3)cc2c1`, for which the growth in the experiment on HCT-15 colon was 25.8%; with HT29 colon, 17.3%; with SNB-75 CNS, 23.6%; in the experiment with SNB-19 CNS, 56.8%; in the experiment with U251 CNS, 37.8%; with PC-3 prostate, 38.5%. Moreover, the growth was 25.4% in the experiment with SK-MEL-5 melanoma, 52.6% in the experiment on UACC-62 melanoma, 19.4% with LOX IMVI melanoma and 74.1% in the experiment on SK-MEL-28 melanoma.
Consider `CN1C(=O)C2(C(C#N)=C(c3ccc(Cl)cc3)Nc3c2c(-c2ccccc2)nn3-c2ccccc2)c2ccccc21` (stereo not given), for which the growth with HCT-15 colon was 87.6%; in the experiment with HT29 colon, 85.2%; in the experiment with SNB-75 CNS it was 69.4%; with SNB-19 CNS, 87%; in the experiment on U251 CNS, 102%; with PC-3 prostate, 85.8%. Besides, the growth in the experiment on SK-MEL-5 melanoma is 88.1%; in the experiment with UACC-62 melanoma, 69.5%; in the experiment with LOX IMVI melanoma, 55.3%; with SK-MEL-28 melanoma it was 94.2%.
As for `COc1ccc(N=Nc2c(N)nn3c(-c4ccc(OC)c(OC)c4)ccnc23)cc1`, the growth with HCT-15 colon was 91.7%; with HT29 colon, 68.5%; in the experiment with SNB-75 CNS, 82.3%; with SNB-19 CNS, 74.1%; in the experiment with U251 CNS it was 69.3%; in the experiment with PC-3 prostate, 87.5%. The growth was 77.4% in the experiment on SK-MEL-5 melanoma, 64.3% with UACC-62 melanoma, 86.1% in the experiment with LOX IMVI melanoma and 86.4% in the experiment with SK-MEL-28 melanoma.
As to `Fc1ccc(F)c(CNc2nc(SCCN3CCOCC3)nc3c2cnn3CC(Cl)c2ccc(Br)cc2)c1` (stereo not given), the growth in the experiment on HCT-15 colon is -17.6% (active); in the experiment on HT29 colon, -49.7% (active); with SNB-75 CNS, 56.3%; in the experiment on SNB-19 CNS, 42.2%; in the experiment with U251 CNS, 26.7%; in the experiment with PC-3 prostate, 25.2%. Besides, the growth in the experiment on SK-MEL-5 melanoma was -12.9% (active); in the experiment with UACC-62 melanoma, -1.48% (active); in the experiment with LOX IMVI melanoma, -7.7% (active); with SK-MEL-28 melanoma, 32.3%.
As for `COc1ccc2[nH]c(=O)c(CSc3ccccc3Nc3nccc(-c4ccc(C(F)(F)F)cc4)n3)cc2c1`, the growth with HCT-15 colon is 12.9%; in the experiment on HT29 colon it was 4.71% (active); in the experiment with SNB-75 CNS, -5.5% (active); with SNB-19 CNS it was 33.7%; in the experiment on U251 CNS, 22.5%; in the experiment on PC-3 prostate, 3.44% (active). In addition, the growth in the experiment with SK-MEL-5 melanoma is 48.8%; in the experiment on UACC-62 melanoma, 47.9%; in the experiment with LOX IMVI melanoma, 7.62% (active); with SK-MEL-28 melanoma, 51.4%.
For the compound `O=C1Nc2ccccc2/C1=C\c1ccc(OCC(=O)c2ccc(Br)cc2)cc1`, the growth in the experiment on HCT-15 colon was 45.4%; with HT29 colon it was 82.7%; with SNB-75 CNS, 79.6%; with SNB-19 CNS, 79.6%; in the experiment on U251 CNS it was 71.5%; with PC-3 prostate, 62.4%. Moreover, the growth in the experiment on SK-MEL-5 melanoma is 28.9%; with UACC-62 melanoma it was 52.6%; in the experiment with LOX IMVI melanoma, 28.9%; with SK-MEL-28 melanoma it was 80.2%.
Take `O=C(N/N=C/c1ccsc1)c1[nH]c2ccc(Br)cc2c1-c1ccccc1`: the growth with HCT-15 colon was -62.8% (active); in the experiment with HT29 colon, -62.8% (active); with SNB-75 CNS, -32.3% (active); in the experiment on SNB-19 CNS it was -41.5% (active); in the experiment with U251 CNS, -89.1% (active); in the experiment with PC-3 prostate it was -26.1% (active). For the same compound, the growth in the experiment with SK-MEL-5 melanoma is -97.2% (active); with UACC-62 melanoma, -91.6% (active); in the experiment with LOX IMVI melanoma it was -100% (active); in the experiment with SK-MEL-28 melanoma it was -87.4% (active).
On to `O=C1/C(=C/C=C/c2ccco2)SC(=S)N1CC(=S)C1C=CS(=O)(=O)C1` (stereo not given), for which the growth was 75.6% in the experiment on HCT-15 colon; 109% in the experiment on HT29 colon; 93.5% in the experiment on SNB-75 CNS; 95.2% in the experiment with SNB-19 CNS; 88.7% in the experiment with U251 CNS; 96.7% in the experiment on PC-3 prostate. Moreover, the growth in the experiment on SK-MEL-5 melanoma is 86.8%; with UACC-62 melanoma it was 74.4%; in the experiment on LOX IMVI melanoma, 66.7%; in the experiment on SK-MEL-28 melanoma, 93.9%.
On to `CC(C)(C)C(=O)C1CC(C#N)=C2C=Cc3c(ccc4ccccc34)N21` (stereo not given), for which the growth is 88.3% in the experiment with HCT-15 colon; 90.4% in the experiment with HT29 colon; -5.13% (active) in the experiment on SNB-75 CNS; 60.1% in the experiment on SNB-19 CNS; 75.2% with U251 CNS; 80% in the experiment on PC-3 prostate. The growth is 91.1% in the experiment on SK-MEL-5 melanoma, 91.1% with UACC-62 melanoma, 95.5% with LOX IMVI melanoma and 106% with SK-MEL-28 melanoma.
Turning to `N#CCc1nnc(NC(=O)c2ccc(-n3c(=O)[nH]c4ccccc4c3=O)cc2)s1`, the growth in the experiment with HCT-15 colon is 97.1%; in the experiment on HT29 colon, 116%; in the experiment on SNB-75 CNS, 86.8%; in the experiment with SNB-19 CNS, 94.6%; with U251 CNS, 106%; in the experiment with PC-3 prostate, 105%. The growth with SK-MEL-5 melanoma was 102%; in the experiment with UACC-62 melanoma, 86.8%; in the experiment on LOX IMVI melanoma, 90.5%; in the experiment with SK-MEL-28 melanoma it was 103%.
For the compound `COc1cc(/C=C/C(=O)c2cnn(-c3cc(=O)[nH]c4ccccc34)c2C)cc(OC)c1OC`, the growth is 12.2% with HCT-15 colon; 9.84% (active) in the experiment on HT29 colon; 71.9% in the experiment with SNB-75 CNS; 26.6% with SNB-19 CNS; 9.13% (active) in the experiment on U251 CNS; 43.3% in the experiment on PC-3 prostate. Besides, the growth in the experiment on SK-MEL-5 melanoma is -24.9% (active); in the experiment with UACC-62 melanoma it was 29.9%; in the experiment on LOX IMVI melanoma it was 13.5%; with SK-MEL-28 melanoma it was 36.5%.

The values above are taken from PubChem BioAssay (NCI).
